ChEMBL document CHEMBL3433997, “St. Jude Leishmania screening dataset” (2016)

Assays:
Format in all cases: functional
[1] = target: Solute carrier family 2, facilitated glucose transporter member 1 (Homo sapiens) (UniProt P11166); assay: ST_JUDE_LEISH: Cytotoxicity at 2uM final concentration against transgenic Leishmania Mexicana promastigotes LmGLUT1 that are glucose transport deficient and complemented with the human glucose transporter GLUT1. Activity is measured by DNA content using SYBR green in vitro
[2] = target: Hexose transporter 1 (Plasmodium falciparum) (UniProt O97467); assay: ST_JUDE_LEISH: Cytotoxicity at 2uM final concentration against transgenic Leishmania Mexicana promastigotes LmPfHT that are glucose transport deficient and complemented with the Plasmodium falciparum hexose transporter. Activity is measured by DNA content using SYBR green in vitro
[3] = target: Glucose transporter (Leishmania mexicana) (UniProt O61059); assay: ST_JUDE_LEISH: Cytotoxicity at 2uM final concentration against transgenic Leishmania Mexicana promastigotes LmGT2 that are glucose transport deficient and complemented with the L. Mexicana glucose transporter 2. Activity is measured by DNA content using SYBR green in vitro

Solute carrier family 2, facilitated glucose transporter member 1 (Homo sapiens), sequence (P11166 whole entry): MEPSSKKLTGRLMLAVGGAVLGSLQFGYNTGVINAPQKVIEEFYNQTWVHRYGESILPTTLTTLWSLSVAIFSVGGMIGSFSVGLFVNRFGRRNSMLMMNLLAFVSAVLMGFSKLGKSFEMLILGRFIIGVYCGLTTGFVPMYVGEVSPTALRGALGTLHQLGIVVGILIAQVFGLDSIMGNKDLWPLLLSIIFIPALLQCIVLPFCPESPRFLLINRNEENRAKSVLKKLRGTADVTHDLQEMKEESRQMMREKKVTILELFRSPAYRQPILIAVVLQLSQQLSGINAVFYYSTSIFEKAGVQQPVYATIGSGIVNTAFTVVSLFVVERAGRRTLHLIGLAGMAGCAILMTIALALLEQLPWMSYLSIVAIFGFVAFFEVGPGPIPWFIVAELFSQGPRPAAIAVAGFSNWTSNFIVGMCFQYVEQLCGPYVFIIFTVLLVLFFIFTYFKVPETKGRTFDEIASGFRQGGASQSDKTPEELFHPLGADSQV

Row | SMILES | inhibition [1] | inhibition [2] | inhibition [3]
1 | O=C(Cc1cc(=O)oc2cc(O)ccc12)NC1CCC(CN2CCC(c3c[nH]c4ccccc34)CC2)CC1 (stereo unspecified) | 2.39% | 2.2% | 2.14%
2 | CC(=O)C1(c2ccccc2)CCN(CCC2(c3ccc(Cl)c(Cl)c3)CN(C(=O)CC(C)C)CCO2)CC1 (stereo unspecified) | -0.51% | 0.43% | -2.67%
3 | O=[N+]([O-])c1ccc(Oc2c(Cl)cc(S(=O)(=O)N3CCC(CN4CCC(c5c[nH]c6ccccc56)CC4)CC3)cc2Cl)c(Cl)c1 | 1.89% | 0.25% | 3.15%
4 | CC[C@H]1CN2CC[C@H]1C[C@H]2[C@H](O)c1cc(-c2ccc(F)cc2C)nc2ccc(OC)cc12 | 4.97% | 1.01% | 2.55%
5 | CCCN(CCC)CCOC(=O)C(OCC)(c1ccccc1)c1ccccc1 | 1.8% | 0.63% | -0.33%
6 | CN1CC(c2ccc(Cl)c(Cl)c2)OC1=N (stereo unspecified) | -0.53% | 0.23% | -0.89%
7 | c1ccc2c(NCCCCCCCCCNc3c4ccccc4nc4ccccc34)c3ccccc3nc2c1 | 3.03% | 6.11% | 2.42%
8 | N#Cc1ccc(N(CC(=O)NCCc2ccccc2)CC2CC2)c2ccccc12 | 1.68% | 0.73% | 0.87%
9 | CC(=O)N(Cc1ccccc1-c1ccc(CNCCc2ccccc2)cc1)C1CCN(Cc2ccccc2)CC1 | 2.55% | 2.41% | 1.25%
10 | Oc1cc2c(cc1CN1CCN(Cc3ccccc3)CC1)CCC2 | 0.8% | 1.17% | -1.19%
11 | O=C(/C=C/c1ccc(Cl)c(Cl)c1)NC1CCC(CN2CCC(c3c[nH]c4cc(O)ccc34)CC2)CC1 (stereo unspecified) | 3.03% | 0.88% | -0.33%
12 | CNCCCCCCc1ccc(CC(C)NCC(O)c2cccc(Cl)c2)cc1 (stereo unspecified) | 6.3% | 2.29% | 0.1%
13 | O=C1COc2ccccc2N1CCN1CCC(NCc2ccc(-c3cccs3)cc2)CC1 | 8.28% | 7.16% | 3.03%
14 | CC[C@H]1CN2CC[C@H]1C[C@H]2[C@H](O)c1ccnc2ccc(O)cc12 | 0.99% | 2.1% | 1.04%
15 | CN1C2CCC1c1cc(NC(=O)c3cc(-c4ccc(Cl)cc4)cs3)ccc12 (stereo unspecified) | 8.89% | 9.62% | 8.52%
16 | O=C(/C=C/c1ccc(Cl)c(Cl)c1)NC1CCC(CN2CCC(c3c[nH]c4ccccc34)CC2)CC1 (stereo unspecified) | 2.35% | 1.2% | 1.83%

Row | SMILES | inhibition [1] | inhibition [2] | inhibition [3]
17 | S=C(Nc1ccccc1Cl)NC1CCC(CN2CCC(c3c[nH]c4ccccc34)CC2)CC1 (stereo unspecified) | 5.7% | 8.06% | 3.34%
18 | CN(C)c1cccc(NC(=O)N[C@H]2N=C(c3ccccc3)c3ccccc3N(CC(=O)N3CCCC3)C2=O)c1 | 2.85% | 2.62% | 2.53%
19 | CS(=O)(=O)Nc1ccc2[nH]cc(C3CCN(CC4CCC(NC(=O)/C=C/c5ccc(Cl)c(Cl)c5)CC4)CC3)c2c1 (stereo unspecified) | 0.82% | 6.93% | -0.55%
20 | Oc1cccc(C2CCCN(Cc3cccc4cc[nH]c34)C2)c1 (stereo unspecified) | 2.13% | 4% | 3.75%
21 | Cc1c(C(=O)NC2CCC(CN3CCC(c4c[nH]c5ccccc45)CC3)CC2)cnn1-c1c(Cl)cc(Cl)cc1Cl (stereo unspecified) | 1.64% | 1.93% | -1.52%
22 | CC[C@H]1CN2CC[C@H]1C[C@H]2[C@@H](O)c1cc(OCCCN(C)C)nc2ccc(OC)cc12 | -1.68% | -1.68% | -0.74%
23 | O=C(/C=C/c1ccc(Cl)c(Cl)c1)NCC1CCCC(CN2CCC(c3c[nH]c4ccccc34)CC2)C1 (stereo unspecified) | 2.54% | 3.43% | 0.26%
24 | O=C(NC1CCC(CN2CCC(c3c[nH]c4ccccc34)CC2)CC1)c1cc(-c2ccccc2)c(C(F)(F)F)s1 (stereo unspecified) | 11.2% | 14.7% | 6.95%
25 | COc1ccc(CC(C)NCC(O)c2cccc(Cl)c2)cc1C (stereo unspecified) | 7.48% | 5.85% | 7.3%
26 | CN1CC=C(c2c[nH]c3ccc(Br)cc23)CC1 | 1.93% | 0.19% | -0.72%
27 | CC[C@H]1CN2CC[C@H]1C[C@H]2[C@H](O)c1cc(-c2ccccc2C(F)(F)F)nc2ccc(OC)cc12 | 0.61% | 1.6% | -1.22%
28 | COc1ccc(CCNCc2ccc3nc(N)c(C)cc3c2)cc1 | 0.92% | 2.14% | 3.68%
29 | Oc1ccc(CN2CCN(CCOC(c3ccc(F)cc3)c3ccc(F)cc3)CC2)cc1Cl | 4.68% | -0.31% | -0.74%
30 | COc1coc(C(=O)NC2CCN(CC3(c4ccc(Cl)cc4)CCC3)CC2)c1OC | 4.7% | 4.52% | 2.81%
31 | O=C(/C=C/c1ccc(Cl)c(Cl)c1)NCC1CCC(N2CCC(c3c[nH]c4ccccc34)CC2)CC1 (stereo unspecified) | 5.53% | 11.2% | 0.18%
32 | CC(=O)N(Cc1ccccc1-c1cccc(CNCCc2ccccc2)c1)C1CCN(Cc2ccccc2)CC1 | 8.96% | 7.85% | 7.27%
